# Screens: PubChem, National Center for Advancing Translational Sciences (NCATS)
# Only some compounds are listed: those with a hit (about 21% of all), similar ones and a draw of the others.
# Pf growth 48h – Primary qHTS for delayed death inhibitors of the malarial parasite plastid, 48 hour incubation. P. falciparum luciferase growth in erythrocytes, 48 h. Potency, µM (highest dose often 28.7 µM), for the others: top-dose activity change, negative = inhibition, usual class: inhibitors. 310,000 compounds, 5.9% hits; note: potency is the fitted concentration of half-maximal effect; % is set by controls: 0 for no effect and ±100 for the full control effect
#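 A one-generation exposure of luciferase-tagged malaria parasites in RPMI 1640/Albumax erythrocyte culture, 37 C and 5% CO2. Inhibition is inferred from decreased luminescence after adding detection reagent.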
# FBPA Giardia inh – qHTS Assay for Inhibitors of Fructose-1,6-bisphosphate Aldolase from Giardia Lamblia; A8B2U2; purified Giardia FBPA; Potency, µM (titrated, usually from 59.6 µM), without a hit: top-dose activity, negative = inhibition, hits mostly inhibitors; 290,000 compounds, 0.71% hits; AID 2451, 2010; note: potency is the fitted concentration of half-maximal effect; % is set by controls: 0 for no effect and ±100 for the full control effect; nearly all actives have a fitted effect of over 55% in size
# Target sequence (A8B2U2 whole entry, looked up): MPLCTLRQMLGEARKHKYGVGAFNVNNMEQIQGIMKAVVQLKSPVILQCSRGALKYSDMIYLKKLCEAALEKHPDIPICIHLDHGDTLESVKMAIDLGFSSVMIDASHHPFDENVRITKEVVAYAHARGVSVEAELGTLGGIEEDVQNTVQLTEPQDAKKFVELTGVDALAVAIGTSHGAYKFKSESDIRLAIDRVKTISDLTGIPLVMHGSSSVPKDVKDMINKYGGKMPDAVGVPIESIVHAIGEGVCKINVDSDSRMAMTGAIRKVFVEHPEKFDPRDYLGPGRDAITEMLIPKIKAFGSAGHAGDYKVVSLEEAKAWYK
#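 40 nM FBPA preincubated 10 min at RT with compound (up to 57.5 uM final), then substrate plus GAPDH/TPI/NAD/arsenate coupling and diaphorase/resazurin added. Fluorescence read after 20 min at RT, 525/598 nm.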
# NS1 inh – qHTS Assay for Inhibitors of Influenza NS1 Protein Function; Potency, µM (titrated, usually from 46.1 µM), for the others: at the highest dose activity, positive = more growth; 270,000 compounds, 0.4% hits; calls by dose curve; note: potency is the fitted concentration of half-maximal effect; actives are rising curves; nearly all actives have a fitted effect of over 50% in size
#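 Recovery from NS1-induced slow growth read by OD600 in budding yeast switched to galactose assay medium (pH 6.0, -URA) at 1:100 dilution. Compound 23 nl per well; the matching strain lacking NS1 serves as control.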
# Pf growth 96h – Primary qHTS for delayed death inhibitors of the malarial parasite plastid, 96 hour incubation; P. falciparum luciferase reporter growth, 96 h; Potency, µM (highest dose often 28.7 µM), without a hit: at the highest dose activity change, negative = inhibition, actives largely listed as inhibitors; 320,000 compounds, 6.9% hits; AID 504834, 2011; note: potency is the fitted concentration of half-maximal effect; % is set by controls: 0 for no effect and ±100 for the full control effect
#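 Plates of compound plus infected erythrocytes (2% hematocrit, 0.05% parasitemia final) incubate 96 hours, 37 C, 5% CO2. Detection reagent added; reduced luminescence from the parasites' luciferase reporter flags inhibition.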
# CHX counter – Cycloheximide Counterscreen for Small Molecule Inhibitors of Shiga Toxin | cell reporter, cycloheximide protein synthesis inhibition counterscreen | max response, % | 300,000 compounds, 12% hits | AID 2314, 2010; in the data active = max response mostly above about 13%, no sharp cut-off; inactive = mostly below about 14%; note: read at 38.3 µM for the half of the compounds with a filed dose; 0% is about no effect
# Shiga toxin inh – A qHTS for Small Molecule Inhibitors of Shiga Toxin. Vero cells, Shiga toxin protein synthesis inhibition reporter. inhibition, % at 38.7 µM. AID 2315, 2010. 290,000 compounds, 9.2% hits; in the data active = inhibition mostly above about 28%, no sharp cut-off; inactive = mostly below about 43%; note: 0% is about no effect
# * marks the source's active call; other numbers are inactive results; ? = inconclusive; / = no result shown; [ ] = another dose, or the depositor's remark. Unless noted, calls come from the whole dose curve; as a rule, active = well fitted curve in the direction sought with a large enough effect; inconclusive = small, poorly fitted or top-dose-only effect, or another doubt; inactive = no such curve, though single readings can be large; an effect the other way counts as inactive or inconclusive.
SMILES,Pf growth 48h,FBPA Giardia inh,NS1 inh,Pf growth 96h,CHX counter,Shiga toxin inh
O=C(O)c1ccccc1SSc1ccccc1C(=O)O,20%,-5%,0%,21%,2,-6
CCOC(=O)c1c(NC(=O)CN(CC)CC)sc2c1CCC2,12µM*,-1%,-19%,33%,-2,-10
CC1(C)CC(=O)C=C(c2ccc(Oc3ccccc3)cc2)C1,17%,/,/,?,/,/
c1ccc2ncc(-n3cnnn3)cc2c1,52%,3%,6%,20%,-1,-9
CCCCCCCN1C(N(C)C)=NC[C@@H]1Cc1ccccc1,4.7µM*,/,/,?,/,/
O=C(NCc1ccc2c(c1)OCO2)c1ccccn1,62%,6%,5%,37%,20*,-6
COc1ccc2nc(NC(=O)c3ccc4ncsc4c3)sc2c1,/,0%,20%,10%,56*,70*
CCOC(=O)Nc1ccc2c(c1)N(C(=O)CN1CCN(C)CC1)c1ccccc1CC2,?,?,-2%,?,-3,/
CCOC(=O)C1=C(C)N=c2s/c(=C\c3ccc(OCC(=O)O)cc3)c(=O)n2C1c1ccc(OC(C)C)cc1 (configuration not stated),?,16%,?,0.41µM*,1,2
Cc1ccc(-n2ncc3c(NCCCN4CCCC4=O)ncnc32)c(C)c1,?,-4%,-2%,?,-3,-5
CCOP(=O)(C#CC(C)(C)C)C(C)(O)c1ccccc1 (configuration not stated),21%,-2%,-1%,9%,-3,-9
O=C(CN1CCN(S(=O)(=O)N2CCOCC2)CC1)Nc1cc(Cl)cc(Cl)c1,-6%,-3%,-16%,-10%,3,-8
CCCN1C(=O)c2ccc(C(=O)Nc3nccs3)cc2C1=O,30%,1%,-20%,/,11*,65*
CCC(C)N(C)Cc1cccc(C2(O)CCN(S(=O)(=O)c3ccc(F)c(C)c3)CC2)c1 (configuration not stated),13µM*,7%,-9%,?,-4,-18
c1ccc(-c2nc(-c3cccnc3)n[nH]2)cc1,77%,0%,0%,89%,31*,17
CCc1ccc(NC(=O)c2ccc3c(c2)C(=O)N(CCOC)C3Nc2ccc(CC)cc2)cc1 (configuration not stated),?,7%,10%,?,23*,67*
O=C(CSCc1ccccc1Br)N/N=C/c1ccccc1C(=O)O,-8%,10%,-2%,-18%,1,11
CCC(Oc1cc(Cl)ccc1Cl)C(=O)N1CCCN(C)CC1 (configuration not stated),13%,/,-5%,10%,0,8
CC(C)(C)c1ccc(C(=O)CCCN2CCC(OC(c3ccccc3)c3ccccc3)CC2)cc1,9.5µM*,/,/,7.6µM*,/,/
COc1cc(NC(=O)c2cc([N+](=O)[O-])ccc2NC(=O)CNC2CCCCC2)cc(OC)c1,0.83µM*,-4%,12%,12%,0,7
CN1CCC(N(C)S(=O)(=O)c2ccc(NC(=O)COc3cccc(Cl)c3)cc2)CC1,9.3µM*,/,/,13µM*,/,/
CC(C)OC(=O)NCCOC(=O)Nc1ccc(Cl)c(Cl)c1,?,-1%,-52%,53%,6,11
COc1ccccc1-c1nccc(NCc2cccc(C)c2)n1,/,-6%,/,/,/,/
CC(C)(C)NC(=O)COC(=O)/C=C/c1ccc(F)cc1,31%,-3%,1%,78%,24*,43
CC(=O)Nc1ccc(OS(=O)(=O)c2ccc(C(C)(C)C)cc2)cc1,-1%,3%,3%,48%,12*,34
SMILES,Pf growth 48h,FBPA Giardia inh,NS1 inh,Pf growth 96h,CHX counter,Shiga toxin inh
Cc1nn(C(C)C(=O)N2CCCC2)c(=O)c2nn(-c3ccccc3)c(C)c12 (configuration not stated),2%,/,1%,?,-1,-2
O=C(N/C(=C/c1ccccc1F)C(=O)N1CCCCC1)c1ccccc1,-38%,0%,12%,23%,0,-5
CCCCOc1ccc(N(CC(=O)NC2CCCCC2)C(=O)CCC(=O)Nc2ccccn2)cc1,12µM*,8%,17%,?,-4,-1
COc1cccc(-c2cc(C(=O)N3CCN(S(=O)(=O)c4ccc(Br)cc4)CC3)[nH]n2)c1,-17%,/,-14%,13µM*,1,25
CCOC(=O)N1CCN(Cc2nnc(-c3ccccc3C)o2)CC1,19%,-6%,2%,0.74µM*,12,5
CC(C)(C)CC(=O)Nc1nnc(CCc2ccccc2)s1,?,13%,8%,228%,29*,93
COc1ccc(CNC(=O)c2cc(C3CC3)nc3c2cnn3C(C)C)cc1OC,-11%,/,/,?,/,/
CC(/C=N/n1cnnc1)=C\c1ccccc1,26%,1%,-52%,?,-1,-9
COC(=O)c1sccc1NC(=O)Cc1ccc(Br)cc1,-4%,10%,/,31%,26*,32*
Cc1ccc(NC(=O)C2C3CCC(O3)C2C(=O)O)c(Br)c1 (configuration not stated),69%,-3%,3%,-9%,3,9
Cc1cccnc1NC(=O)Nc1ccc(F)cc1,/,2%,-5%,16%,30,69*
CC(=O)Nc1ccc(S(=O)(=O)N(C)CC(=O)N/N=C/c2ccncc2)cc1,-27%,16%,7%,70%,-9,-1
CCCC(=O)Nc1cc(C(=O)N(C)CC(OC)OC)ccc1S(=O)(=O)c1ccc(C)cc1,1%[0.00184 µM],5%,-2%,-7%,-4,-7
CN(C)c1ncc2nc(CCc3ccccc3)c(=O)n(-c3ccccc3)c2n1,/,-2%,/,/,/,/
COc1ccccc1N1CCN(C(=O)CN(c2ccccc2OC)S(=O)(=O)c2ccccc2)CC1,?,-3%,-8%,1.3µM*,-1,11
CC(=O)C1=C(O)C(=O)N(Cc2ccccc2)C1c1ccc([N+](=O)[O-])cc1 (configuration not stated),3%,7%,4%,5%,-5,-15
COc1ccc(/C=C2\OC(=O)c3c(OC)cccc32)cc1OC,11%,/,14%,29%,38*,54
Cc1ccccc1C(=O)N1CCC(C(=O)OCc2ccccc2Cl)CC1,?,/,/,-13%,/,/
Cc1ccc2[nH]c(=O)c(CN(CCCO)S(=O)(=O)c3c(C)ccc4nsnc34)cc2c1,0%,-1%,-15%,5.9µM*,-1,12
COc1cccc(NC(=O)CCC2CCN(C(=O)c3cccc(NC(C)=O)c3)CC2)c1,-29%,2%,-11%,23%,-2,-7
C[C@H](NC(=O)COc1ccc(Cl)cc1)C(=O)N1CCC2(CC1)NCCc1[nH]cnc12,-3%,/,2%,5%,-1,-4
CCCCOc1ccc(-c2nc(=S)[nH][nH]2)cc1,/,29%,1%,12µM*,-2,-3
